# Assay results: PubChem BioAssay AID1117361 (Southern Research Institute, 2015)
# In all, about 3,600 compounds went through this assay and about 900 (25%) were called active. No rule for the calls is given here. These entries were drawn from the full list. Results with a measured potency or affinity are listed apart.
# Molecular target: Protein Tat (Human immunodeficiency virus type 1 group M subtype B (isolate HXB2)) (UniProt P04608)
# Experiment: inhibitors of Tat binding to TAR RNA, dose response, counter-screen for Vif-APOBEC3G degradation inhibitor project, biochemical, fluorescence polarization, FAM-labeled TAR RNA (AID 1117361)
# Details: outcome: dose series up to 100 µM unless noted; series mostly up to 100 µM
row,Structure (SMILES),outcome
1,O=C(NCCS(=O)CCNC(=O)C(F)(F)F)C(F)(F)F,inactive
2,Cc1onc(-c2ccccc2)c1C(=O)NCC1COc2ccccc2O1 (centres undefined),inactive
3,CC(=O)Cc1nsc(Nc2ccc3c(c2)OCCO3)n1,inactive
4,O=C(NN(C(=O)c1ccccc1)c1ccccc1)c1ccccc1,inactive
5,CC(NC(=O)C1C(=O)N(CCO)C2(C)CC1c1ccccc1O2)c1ccccc1 (centres undefined),inactive
6,CN1OC[C@@H]2CN(C(=O)C(C)(C)C)[C@H](c3cccc(Oc4ccccc4)c3)C[C@@H]21,inactive
7,O=C(c1cc(COc2cccc3cccnc23)on1)N1CCC[C@H]1CO,inactive
8,C=CCc1cc(Cl)ccc1OC(=O)Nc1cccc(Cl)c1,inactive
9,COc1ccc2[nH]c3c(N4CCC(O)(c5cccc(C(F)(F)F)c5)CC4)ncnc3c2c1,inactive
10,Clc1ccc(CSc2snnc2-c2ccccc2)c(Cl)c1,inactive
11,Cc1ccc(CSc2nnc(-c3ccco3)o2)cc1,inactive
12,CCCCN(CCCC)CCCN1CC(=O)N2[C@@H](Cc3c([nH]c4ccccc34)C2(C)C)C1=O,inactive
13,CC(C)Cn1c(=O)[nH]c2ccccc21,inactive
14,COc1ccc(CCN=C(N)NS(=O)(=O)c2ccc(C)cc2)cc1,inactive
15,O=C(NCc1ccco1)c1sc2cccc(F)c2c1Cl,inactive
16,CCN(CC)C(=O)Cn1cnc2sc(C(=O)Nc3cc(OC)c(OC)c(OC)c3)c(C)c2c1=O,inactive
17,CCc1ccc(NC(=O)CCNS(=O)(=O)c2cccc3nonc23)cc1,inactive
18,Cc1cc(NC(=O)CSc2nnc(-c3ccncc3)n2N)ccc1Br,inactive
19,CCN(CC)c1ccc(NC(=O)c2ccc(Br)o2)cc1,inactive
20,COc1ccc(NC(=O)c2ccc(S(=O)(=O)N3CCOCC3)o2)cc1,inactive
21,O=C(O)Cn1c(=O)c2c(c3ccccc31)CCC2,inactive
22,CS(=O)(=O)N1CCN(c2ccccc2NC(=O)CSc2ccc(Cl)cc2)CC1,inactive

row,Structure (SMILES),outcome
1,Cn1cccc1Cc1nnc(SCC(N)=O)n1CCc1ccccc1,inactive
2,CC[C@H](C)[C@H](NC(N)=O)C(=O)NCCc1ccc(OC)cc1,inactive
3,Cc1c(C)n(CC(O)CN2CCCCCC2)c2ccccc12 (centres undefined),inactive
4,Cc1ccc(-n2c(SCC(=O)NCc3ccco3)nc3c([nH]c4ccccc43)c2=O)cc1,inactive
5,CC1CCc2c(sc3ncn4c(SCC(=O)NCc5ccco5)nnc4c23)C1 (centres undefined),inactive
6,CCn1c(Cc2c(C)[nH]c3ccccc23)n[nH]c1=S,inactive
7,COc1ccc(-c2noc(Cc3cccs3)n2)cc1,inactive
8,O=C(/C=C/c1ccc(O)c(O)c1)c1ccc(S(=O)(=O)N2CCCCCC2)cc1,inactive
9,CCCNS(=O)(=O)c1ccc(NC(=O)c2ccccn2)cc1,inactive
10,CC(C)(C)c1ccc(C(=O)Oc2ccc3c(c2)OCC3=O)cc1,inactive
11,O=C1/C(=C\c2ccco2)CCC/C1=C\c1ccco1,inactive
12,C=CCNC(=S)NNC(=O)c1ccccc1,inactive
13,COc1ccc(N/N=C(\C#N)C(=N)SCc2ccccc2)cc1,inactive
14,CC1(C)Cc2cccc(OCC(O)CN3CCN(c4ccccn4)CC3)c2O1 (centres undefined),inactive
15,O=C1CNC(=O)/C1=C/c1ccc(Br)cc1,inactive
16,CC1CC(C)CN(C(=O)COC(=O)CNS(=O)(=O)/C=C/c2ccccc2)C1 (centres undefined),inactive
17,CCS(=O)(=O)N1CCN(C(=O)c2cccc3ccccc23)CC1,inactive
18,CN(C)CCCNC(NC(=O)c1cccs1)C(Cl)(Cl)Cl (centres undefined),inactive
19,Cc1nc2c3ccccc3n(CC(=O)c3ccc(F)cc3)c(=O)n2n1,inactive
20,O=C(NC(=S)N1CCN(c2c(Cl)cccc2[N+](=O)[O-])CC1)c1cccs1,inactive
21,COc1cc2c(cc1NC(=O)CC1SC(N3CCCC3)=NC1=O)oc1ccccc12 (centres undefined),inactive
22,O=S(=O)(c1ccc2nc(-c3ccco3)c(-c3ccco3)nc2c1)N1CCOCC1,inactive

row,Structure (SMILES),outcome
1,COc1ccc(N2CCN(C(=O)c3ccc(C)c(Cl)c3)CC2)cc1,inactive
2,COc1ccc2nc(N3CCN(C(=O)c4ccc5ncsc5c4)CC3)sc2c1,inactive
3,COc1ccc(C(=O)Nc2cccc(C(=O)N3CCN(C)CC3)c2)cc1,inactive
4,O=S(=O)(c1ccc(F)cc1)N(CCO)CC(O)Cn1c2ccccc2c2ccccc21 (centres undefined),inactive
5,Cc1c(C(=O)N2CCN(c3ccc(F)cc3)CC2)sc2nc(-c3ccccc3)cn12,inactive
6,CCS(=O)(=O)n1nc(-c2ccc(Cl)cc2)nc1SC,inactive
7,Cn1c(C(=O)NCCN2CCOCC2)cc2c(=O)n(C)c3ccccc3c21,inactive
8,COc1ccc(CNC(=O)Cn2nc(C(F)(F)F)c3c2CCC3)cc1,inactive
9,Cc1sc(NC(=O)c2ccccc2)c(C(=O)NCCN(C)C)c1C,inactive
10,CC1COCC(C)N1C1=C(Cl)C(=O)c2ccccc2C1=O (centres undefined),inactive
11,NC(=O)C1CCN(C2=C(Cl)C(=O)c3ccccc3C2=O)CC1,inactive
12,CCc1cc2c(=O)n(-c3ccc(C)cc3)cnc2s1,inactive
13,COc1ccc(CCNS(=O)(=O)c2ccc3c(c2)CCN3C(=O)CCC(=O)O)cc1OC,inactive
14,COc1ccc(C2C(C(=O)NCCN(C)C)c3ccccc3C(=O)N2C)cc1OC (centres undefined),inactive
15,CCCCN(CCCC)S(=O)(=O)c1ccc(NC(=O)c2cccs2)cc1,inactive
16,[O-][n+]1onc2c1CCc1c-2nc(-c2ccccc2)n1OCc1ccccc1,inactive
17,CCN(CCCNC(=O)C1CCCN(S(=O)(=O)CC)C1)c1cccc(C)c1 (centres undefined),inactive
18,O=C(c1ccc2c(c1)OCCO2)C1CCN(C(=O)c2ccc(F)cc2)CC1,inactive
19,CCc1ccccc1NC(=S)N(Cc1ccc(OC)cc1)CC1CCC(C(=O)O)CC1 (centres undefined),inactive
20,CCn1cc(C(=O)NCc2ccc3c(c2)OCO3)c2cc(OC)c(OC)cc2c1=O,inactive
21,Cc1ccc(C(=O)C2C(c3cccs3)NC(=O)NC2(O)C(F)(F)F)cc1 (centres undefined),inactive
22,CCOC(=O)C1=C(CN2CCN(c3ccc(F)cc3)CC2)NC(=O)NC1c1cccs1 (centres undefined),inactive

row,Structure (SMILES),outcome
1,Cn1cccc1C(=O)NC(=O)COC(=O)CC12CC3CC(CC(Br)(C3)C1)C2,inactive
2,CC1=C(C(=O)OCC(Cl)(Cl)Cl)N2C(=O)C(NC(=O)Cc3ccccc3)C2SC1 (centres undefined),inactive
3,O=C(Cc1ccccc1)Nc1scc(-c2ccccc2)c1C(=O)N1CCOCC1,inactive
4,CC(=O)[C@@]1(O)CC[C@H]2[C@@H]3CCC4=CC(=O)CC[C@]4(C)[C@H]3CC[C@@]21C,inactive
5,Cc1sc(-c2ccncc2)nc1OC(=O)c1ccccc1,inactive
6,COc1ccc(S(=O)(=O)NC2CC(C)(C)NC(C)(C)C2)c(C)c1C,inactive
7,Cc1sc2nc(C)n(/N=C/c3ccccc3O)c(=O)c2c1C,inactive
8,C=CCNC(=O)c1cc(=O)c2ccccc2o1,inactive
9,Cc1nn(-c2ccc(Cl)cc2)c2[nH]c(=O)c(CNCc3ccc4c(c3)OCO4)cc12,inactive
10,O=c1oc(/C=C/c2ccccc2)nc2sc3c(c12)CCC3,inactive
11,O=[N+]([O-])c1cc(C(F)(F)F)ccc1N1CCN(S(=O)(=O)c2ccc3ccccc3c2)CC1,inactive
12,COC(=O)C1=C(Nc2ccc(OC)cc2)C=C(C)C(C(=O)OC)C1c1ccc(C)cc1 (centres undefined),inactive
13,CC1(C)CC(NS(=O)(=O)c2ccccc2)CC(C)(C)N1,inactive
14,CC1(C)C2CCC1(C)C(NC1=NCCC1)C2 (centres undefined),inactive
15,CC(=NCc1ccc2c(c1)OCO2)C1=C(O)c2ccccc2C1=O,inactive
16,CCCN(CCC)C(=O)c1cc(-c2ccc3c(c2)OCO3)nc2ccccc12,inactive
17,CC(OC(=O)CC1CCCC1)C(=O)Nc1ccc(Cl)cn1 (centres undefined),inactive
18,Nn1c(SCC(=O)NC2CCCc3ccccc32)nnc1-c1cccs1 (centres undefined),inactive
19,COc1ccccc1CNS(=O)(=O)c1cccc(S(=O)(=O)N2CCOCC2)c1,inactive
20,COC(=O)C1C2CCC(C2)C1C(=O)OCC(=O)c1ccc(C)cc1 (centres undefined),inactive
21,CC(C)CC(=O)N(c1ccc(F)cc1)C1C=CS(=O)(=O)C1 (centres undefined),inactive
22,O=C(CCl)N1N=C(c2ccco2)CC1c1ccco1 (centres undefined),inactive

row,Structure (SMILES),outcome
1,Cc1cc(C)cc(NC(=S)NC(=O)CCN2C(=O)c3ccccc3C2=O)c1,inactive
2,CCCCOc1cccc(C(=O)NC(=S)Nc2ccc(Cl)c(C(=O)O)c2)c1,inactive
3,COC(=O)c1ccc(C)c(NS(=O)(=O)c2ccc(NC(C)=O)cc2)c1,inactive
4,COc1ccc(N2CCN(c3nc4ccccc4nc3NS(=O)(=O)c3ccccc3)CC2)cc1,inactive
5,CCc1ccc(-c2cc(C(=O)Nc3ccc(S(=O)(=O)NC(C)=O)cc3)c3ccccc3n2)cc1,inactive
6,CC(=O)Nc1ccc(S(=O)(=O)Nc2cccc(-c3nc4ccccc4o3)c2)cc1,inactive
7,COc1ccc(NCc2nnc(SCC(=O)N3CCCc4ccccc43)o2)cc1,inactive
8,O=c1oc(-c2cccnc2)nc2ccccc12,inactive
9,CC(C)(C)c1ccc(NC(=S)NCc2cccnc2)cc1,inactive
10,FC(F)Oc1ccccc1NC(=S)Nc1cccnc1,inactive
11,COc1ccc(N2C(=O)C3CCCN3C2c2ccc(C)cc2)cc1 (centres undefined),inactive
12,Cn1c(CNC(=O)C2CCCCC2)cc2cc(Cl)ccc21,inactive
13,CS(=O)(=O)N1CCC(C(=O)NCCc2ccccc2)CC1,inactive
14,CC(CN1CCN(C)CC1)OC(=O)c1ccccc1Cl (centres undefined),inactive
15,COc1ccc(C)cc1NC(=O)c1[nH]c(C)c(C(C)=O)c1C,inactive
16,COc1ccccc1N1CCN(C(=O)C(F)F)CC1,inactive
17,O=C(NCc1ccc(N2CCCC2=O)cc1)NC1CCCCC1,inactive
18,Cc1ccc2nc(C3CCN(CC(=O)Nc4ccc5c(c4)OCCO5)CC3)[nH]c2c1,inactive
19,O=C1NC2(CCCCC2)NN1c1ccccc1,inactive
20,O=C(O)c1ccc2c(c1)C(c1ccccc1)OC2=O (centres undefined),inactive
21,Cc1cc(C)c2c(c1)[C@@H]1C=CC[C@@H]1[C@H](c1ccc(S(=O)(=O)N3CCOCC3)cc1)N2,inactive
